SMILES strings stand for the structures. The source made the active and inactive calls.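 How the source made its calls: active means blocks over 70% of labeled estradiol binding at 10 µM, or over a set limit at 100 nM; inactive means the rest.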

The experiment concerns the target Estrogen receptor beta (Homo sapiens) (UniProt Q92731). Briefly: ERbeta ligand binders by competition, primary screen, cell-based, Cos7 ERbeta-GFP, flow cytometry (AID 1210).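 Further: 0% = DMSO vehicle wells and 100% = complete loss of labeled estradiol signal.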 The note with it: fluorescent estrogen binding, stronger effect = higher value.
Setting [1] is: ligand binding inhibition, at 0.1 µM.

Sequence of Estrogen receptor beta (Homo sapiens) (Q92731 whole entry, looked up): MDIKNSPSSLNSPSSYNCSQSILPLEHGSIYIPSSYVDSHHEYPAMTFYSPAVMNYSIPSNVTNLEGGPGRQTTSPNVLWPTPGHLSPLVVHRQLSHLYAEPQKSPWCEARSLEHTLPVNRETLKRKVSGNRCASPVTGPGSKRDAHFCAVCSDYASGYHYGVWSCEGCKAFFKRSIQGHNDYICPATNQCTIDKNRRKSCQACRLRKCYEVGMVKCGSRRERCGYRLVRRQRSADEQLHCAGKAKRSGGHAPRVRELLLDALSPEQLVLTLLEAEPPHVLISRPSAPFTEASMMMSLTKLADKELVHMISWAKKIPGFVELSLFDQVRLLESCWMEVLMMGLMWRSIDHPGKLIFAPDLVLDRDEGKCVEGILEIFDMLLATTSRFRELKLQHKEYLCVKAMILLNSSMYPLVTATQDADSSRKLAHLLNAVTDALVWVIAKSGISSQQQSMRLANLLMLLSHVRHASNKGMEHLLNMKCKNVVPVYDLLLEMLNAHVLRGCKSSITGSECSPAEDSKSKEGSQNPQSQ

For orientation: inhibition means how much of the control response was suppressed. For `CC(C)CC(=O)Nc1ccc(C(=O)COc2ccc(-c3nnco3)cc2)cc1`, the inhibition (at 10 µM) is 44% (inactive) and the inhibition under setting [1] was 49%.
On the same counts, the results for `Nc1cc2sc(-c3ccc(C(=O)O)cc3)nc2cc1Cl` are 22% (inactive) and 44%.
Turning to `N=C1C(c2nc3ccccc3[nH]2)=C(O)CN1c1ccc(CC(=O)O)cc1`, the inhibition (at 10 µM) is 26% (inactive) and the inhibition under setting [1] was found to be 21%.
On the same counts, the results for `O=C(CSc1nnc(Nc2ccccc2F)s1)NCc1ccco1` are 4% (inactive) and 48%.
For the compound `O=C1c2ccccc2NC(c2cccnc2)N1c1ccccc1F` (stereo not given), the inhibition was 63% (inactive) (at 10 µM) and 24% under setting [1].
On the same counts, the results for `CN(C)CC(=O)N1c2ccccc2CCc2ccc(NC(=O)c3ccc(N)cc3)cc21` are 39% (inactive) and 62%.
On the same counts, the results for `Cc1ccccc1Nc1nnc(SCC(=O)NC(=O)NCc2ccco2)s1` are 0% (active) and 67%.
Take `COC1=C/C(=C/c2c(N)n3cc(C)sc3nc2=O)C=CC1=O`: the inhibition is 62% (inactive) (at 10 µM) and 7% under setting [1].
On the same counts, the results for `COc1cc(NC(=O)COc2ccc(-n3cnnn3)cc2)c(OC)cc1Cl` are 61% (inactive) and 17%.
In the same order, the values of `C/C=C/COC(=O)c1[nH]c2c(c1C)C(=O)CC(c1ccco1)C2` (stereo not given) are 53% (inactive) and 11%.
In the same order, the values of `Oc1ccc(/C=N/n2c(-c3ccco3)csc2=Nc2cccnc2)c(O)c1` are 20% (inactive) and 18%.
As to `Cn1nnnc1SCC(=O)Nc1nc(-c2ccccc2)c(-c2ccccc2)o1`, the inhibition is, setting by setting: (at 10 µM) 39% (inactive); under setting [1], 32%.
Take `O=C(O)c1cc(-c2ccco2)nc2ccc(Br)cc12`: the inhibition is 63% (inactive) (at 10 µM) and 9% under setting [1].
For `O=C1NCCCC2c3cc(O)c4ccccc4c3OC12N1CCCCC1` (stereo not given), the inhibition reads like this: (at 10 µM) 56% (inactive); under setting [1], 27%.
In the same order, the values of `CCOC(=O)c1c(NC(=O)CSc2nnc(-c3ccccc3)o2)sc(C(C)=O)c1C` are 40% (inactive) and 32%.
Turning to `Cc1ccc(S(=O)(=O)NCCn2c(C)cc3ccccc32)cc1`, the inhibition is 23% (inactive) (at 10 µM) and 18% under setting [1].
Consider `COc1nc(-c2ccc(Cl)cc2)ccc1-c1noc(-c2ccco2)n1`, for which the inhibition reads like this: (at 10 µM) 72% (active); under setting [1], 56%.
As for `COc1cc2c(cc1O)C(Cc1ccc(O)cc1)NCC2` (stereo not given), the inhibition reads like this: (at 10 µM) 72% (active); under setting [1], 11%.
In the same order, the values of `Cc1ccc(-c2nn(-c3ccccc3)cc2CSC(=N)N)cc1` are 38% (inactive) and 33%.
`CC(C)c1ccc2c(c1)[C@H]1OCC[C@H]1[C@@H](c1cccs1)N2`: the inhibition (at 10 µM) was 0% (inactive) and the inhibition under setting [1] amounted to 36%.
For the compound `O=c1cc(-c2ccc(O)c(O)c2)oc2c(C3O[C@H](CO)[C@@H](O)[C@H](O)[C@H]3O)c(O)cc(O)c12` (stereo not given in full), the inhibition was 40% (inactive) (at 10 µM) and 17% under setting [1].
In the same order, the values of `O=S(=O)(NCc1csc(-c2cccnc2)n1)c1cccs1` are 34% (inactive) and 21%.
In the same order, the values of `CCn1c2ccccc2c2cc(NC(=O)CSc3nnc(-c4ccc(OC)cc4)n3N)ccc21` are 57% (inactive) and 24%.
Turning to `COc1ccc(C2CC(=O)Nc3ccccc3S2(=O)=O)cc1OC` (stereo not given), the inhibition is, setting by setting: (at 10 µM) 5% (inactive); under setting [1], 20%.
`O=C(Nc1ccc2c(c1)nc1n2CCSC1)c1ccco1`: the inhibition by setting is: (at 10 µM) 57% (inactive); under setting [1], 31%.
Regarding `Cc1ccc(OCCN2CCN(CC(O)Cn3c4ccccc4c4ccccc43)CC2)cc1` (stereo not given), the inhibition is, setting by setting: (at 10 µM) 62% (inactive); under setting [1], 31%.
Regarding `O=C1NC(c2ccc(Br)cc2)Nc2sc3c(c21)CCC3` (stereo not given), the inhibition by setting is: (at 10 µM) 54% (inactive); under setting [1], 50%.
In the same order, the values of `Nc1ccc2oc(-c3ccc4nc[nH]c4c3)nc2c1` are 62% (inactive) and 2%.
On the same counts, the results for `Nc1ccc2oc(-c3ccccc3Cl)cc(=O)c2c1O` are 25% (inactive) and 26%.
On the same counts, the results for `O=C(Cn1ncc2c(=O)oc3ccccc3c21)Nc1nc2ccccc2s1` are 35% (inactive) and 7%.
For the compound `COc1ccc(-c2cn3c(C)c(C(=O)Nc4ccncc4)sc3n2)cc1`, the inhibition was 60% (inactive) (at 10 µM) and 19% under setting [1].
In the same order, the values of `O=C(Nc1ccc(O)cc1C(=O)O)c1ccc2c(c1)C(=O)N(Cc1ccco1)C2=O` are 52% (active) and 72%.
In the same order, the values of `CCOC(=O)C1=C(C)NC(=O)NC1c1ccco1` (stereo not given) are 11% (inactive) and 15%.
In the case of `O=c1oc2ccccc2cc1-c1ccc(O)cc1O`, the inhibition (at 10 µM) is 42% (inactive) and the inhibition under setting [1] worked out at 21%.
In the same order, the values of `Cc1occc1C(=O)NCc1cccc(CNC(=O)c2ccoc2C)c1` are 2% (inactive) and 10%.
In the same order, the values of `CCc1ccc2[nH]c(=O)c(CN(Cc3ccc4c(c3)OCO4)C(=O)c3ccco3)cc2c1` are 13% (inactive) and 6%.
On the same counts, the results for `CC1(C)Cc2c(sc3c4nnnn4c4nnnn4c23)CO1` are 23% (inactive) and 40%.
In the case of `CCOC(=O)Cc1cc(=O)n2[nH]c(-c3ccc(C)cc3)cc2n1`, the inhibition runs as follows: (at 10 µM) 19% (inactive); under setting [1], 15%.
In the same order, the values of `O=c1oc2ccccc2cc1-c1ccc(O)cc1` are 58% (inactive) and 3%.
In the same order, the values of `CCOC(=O)c1c(C)[nH]c(C)c1C(=O)CSc1nnc(-c2cc(OC)c(OC)c(OC)c2)o1` are 69% (inactive) and 7%.

The values are drawn from PubChem BioAssay AID1210 (NMMLSC, 2008).
